Only a selection was taken, and hits are over-represented in it overall.
Dicer processing: inhibitors of Dicer pre-microRNA processing, primary screen, biochemical, cat-ELCCA, chemiluminescence. Endoribonuclease Dicer (Homo sapiens), Q9UPY3. z-score at 25 µM. cat-ELCCA pre-miR-21 Dicer processing; hits give high values. hit rate 6% among 47,000; in the data active means z-score above about 3, passing the limit was not always enough;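 further: plate controls were vehicle for no effect and no enzyme for full effect; higher signal means more uncleaved substrate so more Dicer inhibition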
* hit, by the source's call.

SMILES	Dicer processing
CCOC(=O)c1c(N)sc(C(=O)N2CCc3ccccc3C2)c1C	1.4
COc1ccc(C=NCCNc2nccc(C(F)(F)F)n2)cc1OC	-1.2
CN(C)c1ccc(/C=C2\C(=O)Nc3ccccc32)cc1	-1.4
COc1ccc(Br)c(C(=O)/C(C#N)=C/c2cccs2)c1	0.78
O=C(Nc1nnc(C2CC2)s1)c1ccc(Oc2cc(Cl)cc(Cl)c2)o1	-0.34
CN(C)c1ccc(CNc2nc3ccccc3n2CCN2CCCCC2)cc1	2.2
COc1ccc(Br)cc1S(=O)(=O)Oc1c(Cl)cc(C(C)(C)C)cc1Br	-1.5
CCOC(=O)C(OC(=O)Nc1ccccc1)C(OC(=O)Nc1ccccc1)C(=O)OCC (configuration not stated)	1.9
O=c1[nH]c2ccccc2c2oc(-c3ccccc3)nc12	-1.2
OCCNc1ncnc2c1oc1ccccc12	0.64
Cc1ccsc1/C=C/c1ccnc(Sc2ncc([N+](=O)[O-])s2)n1	0.66
CCOc1ccc(N(C(C)=O)C2SC(=O)N(c3ccccc3)C2=O)cc1 (configuration not stated)	0.03
O=S(=O)(NC1CCN(Cc2ccccc2)CC1)c1cccc(C(F)(F)F)c1	3*
Cn1nccc1NC(=O)Nc1cc(Cl)cc(Cl)c1	-0.4
Cc1ccc(S(=O)(=O)Nc2c(Cl)cccc2Cl)c(C)c1F	-0.69
Cc1ccc(C(=O)C2CCN(C(=S)Nc3ccc(F)cc3)CC2)cc1	-0.89
COC(=O)c1scc(S(C)(=O)=O)c1N	2.2
COc1cccc(C(c2c[nH]c3ccccc23)c2c[nH]c3ccccc23)c1	0.33
COc1ccc2c(c1)-c1c(sn(-c3cc(C)ccc3O)c1=S)C(C)(C)N2	1.9
CCOc1ccccc1C1C(C#N)=C2N=C(N)c3ccccc3N2C2=C1C(=O)CC(C)(C)C2 (configuration not stated)	1.3
O=c1oc2ccccc2n1Cc1c(F)cccc1Cl	0.3
COC(=O)c1ccc(Cl)cc1NC(C)=O	0.13
N#Cc1cc(NC(=O)c2ccccc2)c(=O)n2c1sc1ccccc12	1
COc1cccc(N2CC(=O)N(N)CC2=O)c1	3.8*
Clc1ccc(-c2nn3c(-c4ccccc4)nnc3s2)cc1	3.1*
SMILES	Dicer processing
N#Cc1c2c(c(N3CCCC3)[nH]c1=S)CCCC2	0.93
O=C(Nc1ccccc1F)c1ccc([N+](=O)[O-])o1	-0.41
CCOC(=O)C1=C(C)NC2=C(C(=O)CC(c3ccc(OC)c(OC)c3)C2)C1c1ccc(SC)cc1 (configuration not stated)	1.3
Cc1cc(C)n(-c2ccc(N3CC(C)OC(C)C3)nn2)n1 (configuration not stated)	1.3
COc1ccc(C2CC(C(F)(F)F)n3ncc(C(N)=O)c3N2)cc1 (configuration not stated)	0.95
O=C(COc1ccc(F)cc1)N(Cc1cccs1)C1CCS(=O)(=O)C1 (configuration not stated)	1.4
Cc1cc(C)c(C)c(S(=O)(=O)Nc2ccc3oc(=O)sc3c2)c1C	4.3*
O=C(c1ccccc1)c1sc(Nc2ccc(F)cc2)nc1-c1ccccc1	-1.5
O=C(O)C1C2C=CC(O2)C1C(=O)NCc1ccncc1 (configuration not stated)	-0.98
CCOC(=O)Cc1c(SC)c2ccccc2n1C	2.1
CC1CN(CN2C(=O)c3ccccc3C2=O)CC(C)O1 (configuration not stated)	3.4*
FC(F)(F)c1nnc(Nc2cccnc2)s1	0.07
CCc1ccc(O)c(C2(O)C(=O)c3ccccc3C2=O)c1	11
COc1ccc(CNCc2cc(OC)ccc2OC)cc1	1.3
CCOC(=O)c1c(NS(=O)(=O)c2ccc(Br)cc2)sc2c1CCCC2	-0.61
CCOC(=O)C(C(=O)OCC)c1c([N+](=O)[O-])c(=O)n(C)c2ccccc12	-1.6
c1ccc(-c2c(-c3ccccc3)n(Cc3ccco3)c3ncn4nc(-c5ccco5)nc4c23)cc1	5.6*
COc1cc(S(=O)(=O)N2CCC(C)CC2)ccc1Cl	-0.36
CCOC(=O)NC(Nc1ccccc1)(C(=O)OCC)C(F)(F)F (configuration not stated)	1.1
O=C(O)C1C2C=CC(C2)C1C(=O)N1CCc2ccccc21 (configuration not stated)	2.5
Cc1oc2c(F)c(F)c(F)c(F)c2c1C#N	0.31
Cc1cc(OC(=O)c2cccnc2Oc2ccccc2)n(-c2ccccc2)n1	-2.2
COC(=O)c1ccc(COc2ccc3c(=O)c(Oc4ccccc4Cl)coc3c2)cc1	0.9
CC1=C(C(=O)Nc2ccc(F)cc2)SCCO1	1
CCCS(=O)(=O)c1c(S(=O)(=O)CCC)c2ccccn2c1C(=O)c1ccc(F)cc1	5*
SMILES	Dicer processing
COc1ccc(-c2coc3cc(OCc4ccc(Br)cc4)cc(O)c3c2=O)cc1OC	3.9*
CCc1ccc(N=C(N)N=C(N)N)cc1	0.41
COC(=O)c1nnn(-c2ccc(F)c(Cl)c2)c1SCc1c(F)cccc1Cl	0.35
N#CC1=C(N)Oc2c(ccc3ccccc23)C1c1ccc(Cl)cc1 (configuration not stated)	0.62
O=C(c1nc2ncccn2n1)N1CCc2ccccc2C1	2
O=C1CSC(=S)N1CCc1ccc(Cl)cc1	-1.2
O=C(Nc1cccc(Cl)c1)c1nn2c(C(F)(F)F)cc(-c3ccco3)nc2c1Cl	4*
c1ccc(CCN2CN(CCN3CCOCC3)c3nc4ccccc4n3C2)cc1	0.44
CCOC(=O)N1CCc2c(sc3c2C(=O)NC(c2ccc(C)cc2)N3)C1 (configuration not stated)	-4.1
CCC(=O)N(C)c1nc(-c2ccc(Cl)s2)cs1	0.74
Cc1noc(C)c1C(=O)N1CCCCC1c1ccccn1 (configuration not stated)	-1.4
COc1cc(C2C(C#N)=C(N)Oc3c2ccc2ccccc32)cc(Br)c1O (configuration not stated)	3.3*
O=C(NC(=O)N1CCc2c([nH]c3ccccc23)C1C(F)(F)F)c1ccccc1 (configuration not stated)	7.5*
Cc1ccc(C2Nc3ccccc3NC3=C2C(=O)CC(c2ccccc2)C3)cc1 (configuration not stated)	1
CN1C(=O)N(CO)C2C1N(C)C(=O)N2CO (configuration not stated)	0.95
Cc1cccc(Oc2coc3cc(OC(=O)c4cccnc4)ccc3c2=O)c1	-0.67
Nc1ccc(Cl)cc1C(=O)NCc1cccs1	21*
CCCCCSc1nnc2c(n1)OC(c1ccco1)N(C(C)=O)c1ccccc1-2 (configuration not stated)	0.58
O=C1NC(=S)N/C1=C\c1ccccc1Cl	1.4
CCCCc1c(C)nc2ccccc2c1SCCC(=O)O	3.7*
CCc1c(O)nc(SCC(=O)N2CCc3ccccc32)n(-c2ccccc2)c1=O	-1
O=C(Nc1cnc2sc3ccccc3n2c1=O)c1ccc(F)cc1	-0.51
COc1ccc(C2C(C#N)=C(N)OC3=C2C(=O)CC(C)(C)C3)cc1OCc1ccccc1 (configuration not stated)	3*
S=C(NCC1CC1)N/N=C/c1ccccc1Cl	19
O=C(O)CS(=O)(=O)/C=C/c1ccccc1	19*
CSc1nc2ccccc2n1CCOc1ccccc1	-1.9
COC(=O)c1ccc(C(=O)OC)nc1	3.9*
C=CCN/C(SCC(=O)c1cccc([N+](=O)[O-])c1)=C(\C#N)C(=O)OCC	-0.86
COc1ccc(OCCSc2nc3ccccc3o2)cc1	-1.1
NNC(=S)Nc1cc(C(F)(F)F)ccc1Cl	1.9
